Data taken from PubChem BioAssay.

Assay: calcein-AM signal in unstimulated myeloma cells – cell-based, calcein-AM fluorescence, 48 h, PK04 Diversity Set, profiling panel (AID 1166);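 note: cells grown under basal conditions without added stimulus; test concentration not given here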
Settings: RPMI8226 myeloma viability, higher = more signal
In the case of Cc1ccc(S[C@]2(C(=O)O)CC(=O)N(Cc3cc(C(F)(F)F)cc(C(F)(F)F)c3)[C@@H]2c2ccc(CO)cc2)cc1, the z-score is reported as -0.82. For CC(C)Cc1ccc(CN2CC[C@@H](NC(=O)Nc3ccccc3)C2)cc1, the z-score was -4.03. C=CC1c2cc(O)c(OC)cc2CCN1Cc1cc2c(cc1Br)OCO2 (stereo not given) gave a z-score of -4.57. For O=C1O[C@H](c2ccccc2)[C@H](c2ccccc2)N2[C@H]1[C@@H](C(=O)N1CCN(c3ncccn3)CC1)[C@]1(C(=O)Nc3ccc(C#CC4(O)CCCCCC4)cc31)[C@H]2c1ccc(OCCO)cc1, the z-score was 0.148. COC(=O)C(CC#Cc1ccc2c(c1)[C@]1(C(=O)N2)[C@H](c2ccccc2OCCO)N2[C@H](c3ccccc3)[C@H](c3ccccc3)OC(=O)[C@H]2[C@@H]1C(=O)NC[C@H](O)c1ccccc1)C(=O)OC showed a z-score of -4.55. Cc1ccccc1C(O)C1C=CC2C(=O)N(C)C(=O)C2N1N(c1ccccc1)c1ccccc1 (stereo not given) gave a z-score of 0.0748. Compound CCC[C@@H]1C[C@@]1(CCC)[C@@H](NC(=O)OCc1ccccc1)c1ccc(-c2ccccc2)cc1 has a z-score of -1.43. Work on CN(C)C(=O)C1N=C(c2ccc(OCCCO)cc2)N(c2ccccc2)O1 (stereo not given) yielded a z-score of -0.254. With O=C1O[C@H](c2ccccc2)[C@H](c2ccccc2)N2[C@H]1[C@@H](C(=O)O)[C@]1(C(=O)Nc3ccc(C#CC4=CCCCC4)cc31)[C@H]2c1ccc(O)cc1 the z-score was -2.25. Work on C=CCOC(=O)[C@H]1[C@@H]2C(=O)O[C@@H](c3ccccc3)[C@@H](c3ccccc3)N2[C@@H](c2ccc(OCCOC(=O)[C@H]3C[C@H]4C(=O)N[C@@H](CCCCNC(C)=O)C(=O)N4[C@H]3c3ccc(O)cc3)cc2)[C@]12C(=O)Nc1ccccc12 yielded a z-score of 1.03. In the case of CN1C(=O)C2C=CC(C(O)c3cccc4ccccc34)N(N3CCCCC3)C2C1=O (stereo not given), the z-score is reported as -0.493. C=CCOC(=O)[C@H]1[C@@H]2C(=O)O[C@@H](c3ccccc3)[C@@H](c3ccccc3)N2[C@@H](c2ccc(OCCOC(=O)[C@@H]3C[C@@H]4C(=O)N5CCC[C@H]5C(=O)N4[C@@H]3c3ccc(O)cc3)cc2)[C@]12C(=O)Nc1ccc(I)cc12 gave a z-score of -0.0749. For O=C1C2C=CC(C(O)c3ccccc3)N(Nc3ccccc3F)C2C(=O)N1c1ccccc1 (stereo not given), the z-score was 0.379. For CN(C)c1ccc(C(O)C2C=CC3C(=O)N(c4ccccc4)C(=O)C3N2Nc2ccc([N+](=O)[O-])cc2)cc1 (stereo not given), the z-score was -0.215. Work on [N-]=[N+]=NCc1ccccc1[C@H]1OC(c2ccc(OCCCO)cc2)=N[C@@]1(CCS(=O)(=O)c1ccccc1)C(=O)N1CCCCC1 yielded a z-score of -0.946. C=CCOC(=O)[C@H]1[C@@H]2C(=O)O[C@@H](c3ccccc3)[C@@H](c3ccccc3)N2[C@@H](c2ccc(OCCOC(=O)[C@@H]3C[C@@H]4C(=O)N[C@@H](CCCCNC(C)=O)C(=O)N4[C@@H]3c3ccc(O)cc3)cc2)[C@]12C(=O)Nc1ccc(I)cc12 gave a z-score of -0.957. For COc1cc2c(cc1OC)CN(C(=O)[C@@H]1[C@H]3C(=O)O[C@H](c4ccccc4)[C@H](c4ccccc4)N3[C@H](c3ccc(OCCO)cc3)[C@@]13C(=O)Nc1ccc(C#CC4(O)CCCCCC4)cc13)CC2, the z-score was 0.792. Work on C=C(/C(=C/C[C@H](OC(C)=O)c1ccccc1OCCO)c1cc(C(=O)OC)ccc1OC)C(C)C yielded a z-score of -1.75. CCOC(=O)C[C@H]1[C@H](OC(=O)c2cc3ccccc3oc2=O)[C@@H](NC(=O)c2ccc(-c3ccccc3)cc2)c2cc(OCCCO)ccc2N1C(=O)c1ccc2ccccc2n1 showed a z-score of 0.624. Compound CN(C)CCCCNC(=O)[C@@H]1C[C@@H]2C(=O)N[C@@H](Cc3ccccc3)C(=O)N2[C@@H]1c1cccc(OCCO)c1 has a z-score of 0.573. COc1ccc([Si](C)(C)[C@@H]2[C@@H](CCO)O[C@]3(C(=O)N(Cc4ccc(N5CCCCC5=O)cc4)c4ccccc43)[C@H]2C)cc1 showed a z-score of -3.05. COCCOC(=O)N1C(=O)[C@@]2(c3cc(C#CC4=CCCCC4)ccc31)[C@H](c1ccccc1OCCO)N1[C@H](c3ccccc3)[C@H](c3ccccc3)OC(=O)[C@H]1[C@@H]2C(=O)Nc1nc2ccccc2s1 gave a z-score of -3.43. For CCCCC(=C=CC[C@@H](O)c1ccccc1OCCO)C[C@@H](O)COCc1ccccc1, the z-score was -2.12. Work on Cc1ccc(S[C@]2(C(=O)NCC(F)(F)F)CC(=O)N(Cc3ccccc3)[C@@H]2c2ccc(CO)cc2I)cc1 yielded a z-score of -2.08. O=C(NCC(F)(F)F)[C@@H]1c2ccccc2C(=O)N(Cc2cc(F)cc(C(F)(F)F)c2)[C@H]1c1ccc(CO)cc1 gave a z-score of -0.202.
